Lassa entry inh – qHTS for Inhibitors of binding or entry into cells for Lassa Virus. 300,000 tested, 1.2% active. Potency, µM (doses to about 37.9 µM), without a hit: at the highest dose activity change, negative = inhibition, most hits filed as inhibitors. Lassa virus pseudotype entry inhibition, cell reporter; calls by dose curve; tested in HEK293 cells; note: potency is the fitted concentration of half-maximal effect; nearly all actives have a fitted effect of over 50% in size
FMDV antiviral – High Throughput Screening for Foot and Mouth Disease Virus Antivirals. FMDV antiviral cell-based qHTS. Potency, µM (titrated, usually from 57.9 µM), for the others: at the highest dose activity change, negative = inhibition, actives largely listed as inhibitors. 410,000 tested, 1.2% active. AID 1159524, 2015; calls by dose curve; tested in HEK293T cells; note: read-out not given here; potency is the fitted concentration of half-maximal effect; nearly all actives have a fitted effect of over 45% in size
MARV entry inh – qHTS for inhibitors of binding or entry into cells for Marburg Virus; Marburg virus pseudotyped entry inhibition, cell reporter; 300,000 tested, 1.8% active; Potency, µM (top dose mostly 37.8 µM), for inactives: at the highest dose activity change, negative = inhibition, hits mostly inhibitors; calls by dose curve; tested in HEK293 cells; note: potency is the fitted concentration of half-maximal effect
HCMV inh – qHTS Assay for inhibitors of the human cytomegalovirus (HCMV); HFF cells, HCMV-luciferase reporter, 72 h; stronger effect = lower value; activity change, negative = inhibition, % at 57.5 µM; 410,000 tested, 4.5% active; in the data active = activity change below about -60%; inconclusive = no clear call, values can overlap the other calls; inactive = above about -39%
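Inhibition of viral replication was scored as loss of reporter luminescence in HFFs infected with HCMV-luciferase (MOI 1 PFU/cell) for 72 h; compounds tested at 2 doses, normalized to buffer and Salinomycin controls.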
Numbers without * were called inactive; ? = inconclusive; . = no result shown; ! = not active in a repeat; [ ] = another dose, or the depositor's remark. In the library only some 6.2% were active in any assay of this set; here they are far more common. % is set by controls: 0 for no effect and ±100 for the full control effect.

SMILES | Lassa entry inh | FMDV antiviral | MARV entry inh | HCMV inh
CCCn1c(=O)[nH]c(=O)c2c1nc(-c1ccc(OC)c(Br)c1)n2CCOC | 7.9µM* | -11% | 2%[46.1 µM] | -8
CCOC(=O)N(C)c1c(CC)nc2c(OCc3cc(Cl)cc(Cl)c3)cccn12 | . | -22% | . | 26
COc1ccc(OCCN2CCN(C(=O)c3ccc(OC)cc3)CC2)cc1 | ? | ? | ? | -90*
CCCn1c2ccccc2c2cnn(CC(=O)NCCc3ccc(OCC)c(OCC)c3)c(=O)c21 | 2%[46.1 µM] | ? | . | -13
CN(Cc1ccc(Cl)c(Cl)c1)C(=O)c1ccccc1SCC(=O)N1CCCC1 | -12% | -16% | -17%[46.1 µM] | -99*
COc1ccc(-c2nc3cnc(OC)nc3n(C3CC3)c2=O)cc1 | . | -4% | . | .
CCOC(=O)c1c(NC(=O)/C=C/c2ccc(OCC)cc2)sc2c1CCCC2 | -12%[46.1 µM] | -10% | -7%[46.1 µM] | 6
c1ccc(Nc2ncncc2-c2ccoc2)cc1 | . | -1% | . | .
O=C(Nc1ccc(Cl)cc1)c1cnn2c1NC(c1ccccc1)=CC2c1ccccc1 (stereo unspecified) | 16%[46.1 µM] | -8% | . | -102*
CCOc1cccc(/C=N/NC(=S)Nc2ccccc2[N+](=O)[O-])c1O | . | 1.8µM* | . | -70*
O=C(N/N=C/c1c(O)ccc2ccccc12)C(=O)N1CCCC1 | . | -12% | . | -75*
O=[N+]([O-])c1cc([N+](=O)[O-])c(Oc2cncc(Cl)c2)cc1NN1CCCCC1 | . | -10% | . | ?
CCOc1ccc(NC(=O)CSc2ncc3c(n2)-c2ccc(Cl)cc2N(Cc2ccccc2)S3(=O)=O)cc1 | 18%[46.1 µM] | -19% | . | 17
O=S1(=O)c2cc(Cl)ccc2N2CC[C@H](C2)N1Cc1ccc(Cl)c(Cl)c1 | . | . | . | -14
CCN(CC)S(=O)(=O)c1ccc2c(c1)nc(CCC(=O)Nc1ccc3c(c1)OCO3)n2CC | 16% | -9% | ? | -68*
CCN(CC)c1ccc(NC(=O)C2COc3ccc(OC)cc3C2)c(C)c1 (stereo unspecified) | ? | ? | . | -79*
Cc1cccc2c1NC(=O)C21N2CCCC2C(C(=O)c2ccc3ccccc3c2)C12C(=O)Nc1ccccc12 (stereo unspecified) | . | 18% | . | .
O=C(c1cnccn1)N1CCC2(CCN(Cc3ccccc3)CC2)CC1 | . | -4% | . | .
C/C(=N\Nc1nc(C)cc(-c2ccccc2)n1)c1ccc(O)cc1 | . | 10% | . | -89*
CC12CCC3C(CCC4(O)CC(O)CCC34C=NO)C1(O)CCC2C1=COC(=O)C1 (stereo unspecified) | 0.25µM* | ? | 0.18µM* | -98*
CCCOc1ccc(/C=N/Nc2cc(N3CCOCC3)ncn2)c(O)c1 | . | -15% | . | -101*
COc1ccc(OCCN2CCN(C(=O)c3ccc(OC(F)F)c(OC)c3)CC2)cc1 | -26%[46.1 µM] | -28% | ? | -63*
Cc1ccc(C2C3=C(CC(C)(C)CC3=O)OC3=C2C(=O)CC(C)(C)C3)cc1 | ? | 2% | -7%[46.1 µM] | -20
CC(=O)Nc1ccc(NC(=O)COc2cccc3c2OC(C)(C)C3)cc1 | -8%[46.1 µM] | 0% | ? | -26
Clc1ccc(CSc2nnc(NC3=NCCCCC3)s2)cc1 | -12% | -26% | -28% | -67*
SMILES | Lassa entry inh | FMDV antiviral | MARV entry inh | HCMV inh
Cc1noc(C)c1COc1ccc(C(=O)Nc2nnc(CC(C)C)s2)cc1 | . | ? | . | -62*
Cc1cccc(N(C)C(CNS(=O)(=O)c2ccccc2)c2ccccc2)c1 (stereo unspecified) | -21%[46.1 µM] | 28% | ? | -11
c1ccc(C2[C@H]3CN(Cc4cccnc4)[C@H](c4ccccc4)C34CC2(c2cccnc2)C4)cc1 (stereo partly specified) | . | -5% | . | -65*
Cn1c(SCc2cccc([N+](=O)[O-])c2)nc2ccccc2c1=O | -19% | 20µM* | ? | ?
Cn1c(=O)c2c(nc(Oc3ccccc3N)n2C)n(C)c1=O | . | 19% | . | 15
COc1cccc(C2(CC(=O)N3CCC(c4nc5ccc(F)cc5[nH]4)CC3)CC(=O)N(C)C2=O)c1 (stereo unspecified) | . | 9% | . | .
CSc1ccc(C(=O)C2CCCN(C(=O)CCc3c(C)nn(C)c3C)C2)cc1 (stereo unspecified) | ? | ? | ? | -63*
Cc1ccc2nc(-c3ccccc3)cc(C(=O)N(C)CC(=O)Nc3ccccc3Br)c2c1 | ? | -15% | 11µM* | -19
CC(NCc1ccncc1)C12CC3CC(CC(C3)C1)C2 (stereo unspecified) | -17% | -21% | 2%[46.1 µM] | -11
O=C1NCCN1C(=O)N1CCC[C@@H]1c1noc2cc3ccccc3cc12 | . | . | . | 3
Cn1c(SCC(=O)N2CCCc3ccccc32)ncc(C(=O)Nc2ccc(Cl)cc2)c1=O | 28%[46.1 µM] | 22% | . | 3
CCCCCCOc1ccc(/C=C/C(=O)Nc2sc3c(c2C(=O)OC)CCC3)cc1OC | 20%[46.1 µM] | 14µM* | . | -107*
CCCCOc1ccc(C(=O)NCC(c2ccc(Cl)cc2)N2CCOCC2)cc1 (stereo unspecified) | ? | -25% | 3%[46.1 µM] | 6
O=C(Cc1n[nH]c(=O)c2ccccc12)OCC(=O)c1ccc2c(c1)OCCO2 | ? | 1% | ? | -87*
CSc1ccccc1OCc1cc(C(=O)NCCn2nc(C)cc2C)no1 | ? | -22% | -22% | -16

Assay outcomes as filed in PubChem.
